# Results published in PubChem BioAssay (EPA / NIEHS).
# Inconclusive results are not listed. Active and inactive are the calls of the source. The calls were made as follows, unless noted: active = hit-call score of the fitted dose curve at least 0.9, where 1 is the maximum; inactive = score below 0.9.
# How the values were obtained:
# [1] = TOX21_p53_BLA_p2_viability: Viability Assessment in the Tox21 HCT-116 p53 Agonism Beta-lactamase Assay, Phase 2 (AID 2283591; active = hit-call score of the fitted dose curve at least 0.9, where 1 is the maximum;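 also: compound exposure lasted 16 h at 37 °C; actives lower the ATP signal meaning cytotoxicity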)
# Method in brief: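 HCT-116 p53-bla cells (4000/well) rested 5 h at 37C, then received compounds in DMSO (217-fold dilution) for 16 h at 37C, 5% CO2. After the CCF4 read, CellTiter-Glo was added; ATP luminescence was read after 30 min at room temperature.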
# [2] = TOX21_p53_BLA_p3_viability: Viability Assessment in the Tox21 HCT-116 p53 Agonism Beta-lactamase Assay, Phase 3 (AID 2283593; active = hit-call score of the fitted dose curve at least 0.9, where 1 is the maximum;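 also: cells exposed to compound for 16 h before reading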)
# Method in brief: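 HCT-116 cells (4000/well) rested 5 h at 37C, then got DMSO compounds by pin tool (217-fold dilution) for 16 h at 37C, 5% CO2. After the bla read, CellTiter-Glo was added and luminescence read at 30 min, room temperature.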
# [3] = TOX21_p53_BLA_p4_viability: Viability Assessment in the Tox21 HCT-116 p53 Agonism Beta-lactamase Assay, Phase 4 (AID 2283597; active = hit-call score of the fitted dose curve at least 0.9, where 1 is the maximum;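 also: hits lower the luminescence signal meaning cytotoxicity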)
# Method in brief: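 We seeded HCT116 p53 reporter cells at 4000/well and waited 5 h. We then added compounds in DMSO at a 217-fold dilution and incubated for 16 h. Viability was read as CellTiter-Glo luminescence after 30 min at RT.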
# [4] = target: Cellular tumor antigen p53 (Homo sapiens) (UniProt P04637); test: TOX21_p53_BLA_p5_ratio: Tox21 HCT-116 p53 Agonism Beta-lactamase Assay, Ratio, Phase 5 (AID 2283599; active = hit-call score of the fitted dose curve at least 0.9, where 1 is the maximum)
# Method in brief: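 HCT-116 cells carrying a p53-inducible beta-lactamase reporter were seeded at 4000 cells/well and dosed after 5 h with compound in DMSO (217-fold dilution). After 16 h at 37C, CCF4-AM substrate was added for 2 h, and the 460/530 nm emission ratio was scored as gain-of-signal versus DMSO.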
# [5] = CCTE_Shafer_MEA_dev_firing_rate_mean: CCTE's Neural Network Formation Assay for Mean Firing Rate, Shafer Lab (AID 2284031)
# Method in brief: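 Rat primary cortical neurons were seeded on multielectrode arrays and treated from plating through day 12, with redosing at each feed. Spontaneous spiking was recorded four times; mean firing rate AUC was fitted downward against DMSO.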
# [6] = CCTE_Shafer_MEA_dev_per_burst_spike_percent: CCTE's Neural Network Formation Assay for Percent of Spikes in a Burst, Shafer Lab (AID 2284032)
# Method in brief: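 Rat primary cortical neurons on 16-electrode MEA wells, dosed from plating day 0 for 12 days with renewal on DIV 5 and 9; spikes-in-bursts percentage averaged over bursting electrodes, collapsed as AUC across days 5, 7, 9, 12; loss direction versus DMSO.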
# [7] = CCTE_Shafer_MEA_dev_active_electrodes_number: CCTE's Neural Network Formation Assay for Number of Active Electrodes, Shafer Lab (AID 2284040; active = hit-call score of the fitted dose curve at least 0.9, where 1 is the maximum)
# Method in brief: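 Primary rat cortical neurons on 16-electrode MEA wells, exposed from day 0 through day 12 with compound renewed at DIV 5 and 9 feeds. Active electrodes (mean firing ≥5 spikes/min) counted at DIV 5, 7, 9, 12; trapezoidal AUC across days, loss-of-signal versus DMSO.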
# [8] = CCTE_Shafer_MEA_dev_burst_rate: CCTE's Neural Network Formation Assay for Burst Rate, Shafer Lab (AID 2284042)
# Method in brief: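 Cells plated, treated day 0; recorded DIV 5, 7, 9, 12; fed and re-treated DIV 5, 9. Endpoint: bursts per recording time, active-electrode well mean, trapezoidal AUC, fitted in decreasing direction against DMSO baseline.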
# [9] = CCTE_Shafer_MEA_dev_per_burst_interspike_interval: CCTE's Neural Network Formation Assay for Burst Interspike Interval, Shafer Lab (AID 2284044)
# Method in brief: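 Readout is the average time between spikes inside single-electrode bursts, taken as a well mean across bursting electrodes. Cortical neurons from rat developed networks on MEA plates under continuous 12-day exposure; recordings on days 5, 7, 9 and 12 were integrated by trapezoidal AUC.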
# [10] = CCTE_Shafer_MEA_dev_burst_duration_mean: CCTE's Neural Network Formation Assay for Mean Burst Duration, Shafer Lab (AID 2284045)
# Method in brief: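 Primary rat cortical neurons on PEI-coated 16-electrode MEA wells, exposed from plating through day 12 with compound renewed at DIV 5 and 9; spontaneous activity recorded days 5, 7, 9, 12. Well-mean burst duration collapsed as trapezoidal AUC, fitted for loss versus DMSO.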
# [11] = CCTE_Shafer_MEA_dev_interburst_interval_mean: CCTE's Neural Network Formation Assay for Mean Interburst Interval, Shafer Lab (AID 2284046);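 also: well-mean interburst interval of bursting electrodes as AUC over four recording days; curve fitted for decrease in interburst interval relative to DMSO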
# Method in brief: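 Developing rat cortical networks on 48-well MEAs receive compound from the day of plating. Burst intervals from each active electrode are averaged per well, and AUC over the recording days is fitted in the negative direction against DMSO.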
# [12] = CCTE_Shafer_MEA_dev_inter_network_spike_interval_mean: CCTE's Neural Network Formation Assay for Mean Inter-network Spike Interval, Shafer Lab (AID 2284047)
# Method in brief: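 Rat cortical cultures, 1.5 x 10^5 cells/well on 48-well MEA plates; continuous exposure days 0–12, medium and compound refreshed DIV 5, 9. Mean time between consecutive network-spike peaks; AUC across DIV 5/7/9/12; DMSO baseline, negative fitting direction.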
# [13] = CCTE_Shafer_MEA_dev_network_spike_number: CCTE's Neural Network Formation Assay for Number of Network Spikes, Shafer Lab (AID 2284048)
# Method in brief: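 Primary rat cortical neurons were seeded at 1.5 x 10^5 cells/well on PEI-coated 16-electrode MEA wells with laminin, exposed from plating day 0, compound renewed at DIV 5 and 9. Network spikes were recorded on days 5, 7, 9, 12 and summarized as trapezoidal AUC versus DMSO.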
# [14] = CCTE_Shafer_MEA_dev_spike_duration_mean: CCTE's Neural Network Formation Assay for Mean Spike Duration, Shafer Lab (AID 2284051);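 also: mean network spike duration pooled as area under curve over DIV 5 to 12 recordings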
# Method in brief: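 Readout is the average length of network spikes, clustered firing across electrodes, summed over DIV 5, 7, 9 and 12 as area under the curve. Neurons from rat cortex developed networks on MEA plates under continuous 12-day exposure.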
# [15] = CCTE_Shafer_MEA_dev_network_spike_duration_std: CCTE's Neural Network Formation Assay for Standard Deviation of Network Spike Duration, Shafer Lab (AID 2284052);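 also: area under curve of spike duration SD across recording days 5 to 12; hits are decreases in network spike duration SD versus DMSO vehicle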
# Method in brief: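 Read-out is the trapezoidal area-under-the-curve across recordings made on days 5, 7, 9 and 12, fitted in the negative direction against DMSO baseline. Neurons were primary rat cortical cells treated from day 0, with treatment renewed at each feed.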
# [16] = CCTE_Shafer_MEA_dev_per_network_spike_spike_number_mean: CCTE's Neural Network Formation Assay for Mean Number of Spikes in a Network Spike, Shafer Lab (AID 2284053)
# Method in brief: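 Continuous twelve-day exposure of developing rat cortical networks grown over 16 microelectrodes per well; spontaneous firing is captured at four time points, and the per-network-spike spike number is integrated over development by trapezoidal AUC.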
# [17] = CCTE_Shafer_MEA_dev_per_network_spike_spike_percent: CCTE's Neural Network Formation Assay for Percent of Spikes in a Network Spike, Shafer Lab (AID 2284054)
# Method in brief: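 Primary rat cortical neurons on 16-electrode MEA wells (PEI-coated, laminin at plating), exposed from day 0 with renewal at DIV 5 and 9; spikes within 0.05 s of network-spike peaks over total spikes, AUC across days 5, 7, 9, 12.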
# [18] = CCTE_Shafer_MEA_dev_LDH: CCTE's Lactate Dehydrogenase Assay for Cytotoxicity in the Neural Network Formation Assay, Shafer Lab (AID 2284068; active = hit-call score of the fitted dose curve at least 0.9, where 1 is the maximum;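 also: exposure for twelve days from plating with re-dosing on DIV 5 and 9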)
# Method in brief: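 Cytotoxicity companion to network-formation recordings: rat cortical neurons received compound over 12 days of development, re-dosed at DIV 5 and 9 feeds. Viability was inferred from LDH enzyme activity relative to DMSO.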
# [19] = CCTE_Shafer_MEA_dev_AB: CCTE's Alamar Blue Assay for Cytotoxicity in the Neural Network Formation Assay, Shafer Lab (AID 2284083; active = hit-call score of the fitted dose curve at least 0.9, where 1 is the maximum;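 also: resazurin reduction fluorescence as viability of cultured neurons; twelve days of exposure from plating with re-dosing on DIV 5 and 9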)
# Method in brief: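 Fluorescent resazurin reduction serves as the viability read-out, with DMSO as negative control and baseline. Cells were primary rat cortical neurons grown on MEA plates and dosed from day 0 to day 12, treatment renewed on DIV 5 and 9.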
# [20] = CCTE_Shafer_MEA_dev_mutual_information_norm: CCTE's Neural Network Formation Assay for Mutual Information Normalization, Shafer Lab (AID 2284091)
# Method in brief: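 Rat cortical cultures, 48-well MEA, continuous exposure DIV 0–12 with full media/compound change DIV 5 and 9. Readout: inter-electrode mutual information, AxIS adaptive spike detection; AUC across DIV 5/7/9/12 recordings; DMSO baseline, negative fitting direction.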
# [21] = CCTE_Shafer_MEA_dev_correlation_coefficient_mean: CCTE's Neural Network Formation Assay for Mean Correlation Coefficient, Shafer Lab (AID 2284093)
# Method in brief: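 Read-out: well-mean correlation coefficient of spike trains between electrode pairs, collapsed over four recording days as trapezoidal area-under-the-curve. Developing rat cortical neuron networks grown on MEAs received test chemical continuously from plating.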
# [22] = CCTE_Mundy_HCI_Cortical_Synap_Neur_Matur_NeuriteSpotCountPerNeuriteLength: CCTE's Synaptogenesis and Neurite Maturation Assay in rat cortical cells for Neurite Spot Count per Neurite Length, Mundy Lab (AID 2284210)
# Method in brief: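 Rat primary cortical cultures, glia arrested with AraC at DIV 5, were dosed with media change at DIV 7 and fixed at DIV 12. Synaptophysin puncta per MAP2-labelled neurite length were quantified by high-content imaging versus DMSO.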
# [23] = CCTE_Mundy_HCI_Cortical_NOG_NeuriteLength: CCTE's Neurite Outgrowth Assay in rat cortical cells for Neurite Length, Mundy Lab (AID 2284213)
# Method in brief: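 Neurite length was read by high-content imaging of βIII-tubulin-labelled neurites in rat primary cortical cultures. Activity was fitted relative to DMSO.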
# [24] = CCTE_Mundy_HCI_Cortical_Synap_Neur_Matur_NeuriteSpotCountPerNeuron: CCTE's Synaptogenesis and Neurite Maturation Assay in rat cortical cells for Neurite Spot Count per Neuron Count, Mundy Lab (AID 2284215)
# Method in brief: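 Read-out: neurite-associated synaptophysin puncta per neuron, imaged by high-content analysis after MAP2, synaptophysin and Hoechst staining. Rat primary cortical cultures, dosed DIV 7 through DIV 12; DMSO served as baseline.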
# [25] = CCTE_Mundy_HCI_Cortical_Synap_Neur_Matur_SynapseCount: CCTE's Synaptogenesis and Neurite Maturation Assay in rat cortical cells for Synapse Count, Mundy Lab (AID 2284218)
# Method in brief: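 Primary rat cortical culture; AraC DIV 5 to arrest glia; compound + media change DIV 7; terminated DIV 12. PFA/Hoechst fix, anti-MAP2 + anti-synaptophysin immunostain; HCI synapse count/neuron; DMSO = baseline.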
# [26] = CCTE_Mundy_HCI_hN2_NOG_NeuriteCount: CCTE's Neurite Outgrowth Assay in human hN2 cells for Neurite Count, Mundy Lab (AID 2284219; active = hit-call score of the fitted dose curve at least 0.9, where 1 is the maximum)
# Method in brief: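 In this morphology assay, hNP1-derived neurons received test chemical 2 h post-plating and were fixed two days later in warm paraformaldehyde/sucrose containing Hoechst 33342. Neurites, labelled by rabbit anti-βIII-tubulin (1:800) and Alexa Fluor-488 (1:500), were counted automatically.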
# [27] = CCTE_Mundy_HCI_hN2_NOG_NeuriteLength: CCTE's Neurite Outgrowth Assay in human hN2 cells for Neurite Length, Mundy Lab (AID 2284220; active = hit-call score of the fitted dose curve at least 0.9, where 1 is the maximum)
# Method in brief: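 Using βIII-tubulin immunofluorescence and Hoechst nuclear counterstain, this component quantifies neurite length in hNP1-derived neurons.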
# [28] = CCTE_Mundy_HCI_hN2_NOG_NeuronCount: CCTE's Neurite Outgrowth Assay in human hN2 cells for Neuron Count, Mundy Lab (AID 2284221; active = hit-call score of the fitted dose curve at least 0.9, where 1 is the maximum)
# Method in brief: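 Read-out is the number of betaIII-tubulin-positive neurons imaged by automated high-content analysis, with DMSO as negative control.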
# [29] = CCTE_Mundy_HCI_Cortical_Synap_Neur_Matur_CellBodySpotCount: CCTE's Synaptogenesis and Neurite Maturation Assay in rat cortical cells for Cell Body Spot Count, Mundy Lab (AID 2284223)
# Method in brief: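 Read-out: cell body-associated synaptophysin puncta per neuron, imaged after MAP2, synaptophysin and Hoechst staining. Rat cortical cells, AraC DIV 5, chemical dosing DIV 7, fixation DIV 12. Activity fitted in positive direction relative to DMSO baseline.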
# [30] = CCTE_Mundy_HCI_hNP1_Casp3_7: CCTE's Caspase-Glo 3/7 Assay in human neuroprogenitor cells for Apoptosis, Mundy Lab (AID 2284240)
# Method in brief: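 Neuroepithelial-lineage stem cells from WA09 embryonic cells were treated with chemicals after 40–44 h of culture. Twenty-four hours later, caspase-3/7 activation was detected luminescently after a 30 min room-temperature reagent step, with DMSO as baseline.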
# [31] = CCTE_Mundy_HCI_Cortical_Synap_Neur_Matur_NeuronCount: CCTE's Synaptogenesis and Neurite Maturation Assay in rat cortical cells for Neuron Count, Mundy Lab (AID 2284242; active = hit-call score of the fitted dose curve at least 0.9, where 1 is the maximum)
# Method in brief: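 Neuron number was scored by automated high-content imaging of Hoechst- and MAP2-labelled rat primary cortical cells. Glial growth was arrested with AraC at DIV 5, compounds were applied from DIV 7, and cultures ended at DIV 12.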
# Cellular tumor antigen p53 (Homo sapiens), sequence (P04637 whole entry, looked up): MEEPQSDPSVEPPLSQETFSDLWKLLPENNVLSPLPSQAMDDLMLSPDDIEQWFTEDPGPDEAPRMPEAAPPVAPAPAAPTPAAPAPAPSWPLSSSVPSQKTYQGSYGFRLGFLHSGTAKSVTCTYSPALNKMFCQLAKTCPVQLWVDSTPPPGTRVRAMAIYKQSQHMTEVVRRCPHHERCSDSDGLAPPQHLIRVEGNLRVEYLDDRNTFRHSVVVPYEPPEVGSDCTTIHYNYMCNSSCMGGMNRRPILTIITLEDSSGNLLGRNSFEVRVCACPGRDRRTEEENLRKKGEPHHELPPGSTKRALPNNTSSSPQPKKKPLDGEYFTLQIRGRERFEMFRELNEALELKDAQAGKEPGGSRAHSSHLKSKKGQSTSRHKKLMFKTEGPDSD
smiles,measurement,setting,value
CN[C@]1(c2ccccc2Cl)CCCCC1=O,outcome,[1],inactive
same,outcome,[2],inactive
same,outcome,[3],inactive
same,outcome,[4],inactive
same,outcome,[5],inactive
same,outcome,[6],inactive
same,outcome,[7],inactive
same,outcome,[8],inactive
same,outcome,[9],inactive
same,outcome,[10],inactive
same,outcome,[11],inactive
same,outcome,[12],inactive
same,outcome,[13],inactive
same,outcome,[14],inactive
same,outcome,[15],inactive
same,outcome,[16],inactive
same,outcome,[17],inactive
same,AC50,[18],9.27 µM (active)
same,outcome,[19],inactive
same,outcome,[20],inactive
same,outcome,[21],inactive
same,outcome,[22],inactive
same,outcome,[23],inactive
same,outcome,[24],inactive
same,outcome,[25],inactive
same,outcome,[26],inactive
same,outcome,[27],inactive
same,outcome,[28],inactive
same,outcome,[29],inactive
same,outcome,[30],inactive
same,outcome,[31],inactive
